Measurements reported in PubChem BioAssay (NCATS).
Records with an inconclusive call do not appear. Entries that show only a call come without a potency. Calls of active or inactive are those of the source. Calls follow the shape of the dose curve; as a rule, active = well fitted inhibition curve with a large enough effect; inconclusive = small, poorly fitted or top-dose-only effect; inactive = flat fitted curve, though single readings scatter.

The molecules below were run on W2 (assay: qHTS profiling for inhibitors of Plasmodium falciparum proliferation (AID 504749; also: nearly all actives have a fitted effect of over 60% in size)). Conditions: P. falciparum in erythrocytes, SYBR Green DNA, 72 h; series mostly up to 28.7 µM.
In short: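 Parasite proliferation within erythrocytes, 72 h exposure. Endpoint: SYBR Green I fluorescence after overnight lysis at room temperature. Controls: 0.29 uM artemisinin, DMSO.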

Q: `CCCCC(CC)COS(=O)(=O)O` (configuration not stated) was tested. Which Potency did it give?
A: Its Potency is “inactive”.

Q: How did the Potency turn out when `CC1(O)CCC(C(C)(C)O)CC1` (configuration not stated) was run?
A: Its Potency is “inactive”.

Q: How did the Potency turn out when `CCCCCCOC(=O)c1cccnc1` was run?
A: Its Potency is “inactive”.

Q: `FC(F)(F)COCC(F)(F)F` was tested. Which Potency did it give?
A: The Potency was “inactive”.

Q: With `CCCCCCCCCCCC(=O)N(CCO)CCO` as the molecule, how does the Potency read?
A: Its Potency is “inactive”.

Q: With `O=P(O)(O)OC[C@H]1O[C@](O)(COP(=O)(O)O)[C@@H](O)[C@@H]1O` as the molecule, how does the Potency read?
A: Its Potency is “inactive”.

Q: `COc1cc(S(C)=O)ccc1-c1nc2ncccc2[nH]1` (configuration not stated) was tested. Which Potency did it give?
A: The Potency was “inactive”.

Q: Which Potency does the source give for `O=c1[nH]c(=O)n([C@H]2C[C@H](O)[C@@H](CO)O2)cc1/C=C/Br` here?
A: Its Potency is “inactive”.

Q: Which Potency does the source give for `CC(=O)[C@H]1CC[C@H]2[C@@H]3C=CC4=CC(=O)CC[C@@]4(C)[C@H]3CC[C@]12C` here?
A: Its Potency is “inactive”.

Q: How did the Potency turn out when `NC(N)=O` was run?
A: The Potency was “inactive”.

Q: Which Potency does the source give for `CCC(C(=O)NC(N)=O)c1ccccc1` (configuration not stated) here?
A: The Potency was “inactive”.

Q: How did the Potency turn out when `CC(CCc1ccc(O)cc1)NCC(O)c1ccc(O)cc1` (configuration not stated) was run?
A: Its Potency is “inactive”.

Q: How did the Potency turn out when `Nc1nccs1` was run?
A: Its Potency is “inactive”.

Q: Which Potency does the source give for `NC(=S)NS(=O)(=O)c1ccc(N)cc1` here?
A: The Potency was “inactive”.

Q: Which Potency does the source give for `O=C(OCc1ccccc1)c1ccc(O)cc1` here?
A: The Potency was “inactive”.

Q: Which Potency does the source give for `CC1C(=O)CC2C3(C)CCC2(C(C)C(=O)O)C(=O)C13` (configuration not stated) here?
A: The Potency was “inactive”.

Q: Which Potency does the source give for `O=C(NNCS(=O)(=O)O)c1ccncc1` here?
A: The Potency was “inactive”.

Q: `CC(=O)Nc1ccc(OC(C)=O)cc1` was tested. Which Potency did it give?
A: Its Potency is “inactive”.

Q: How did the Potency turn out when `CC/C(=C(/CC)c1ccc(OP(=O)(O)O)cc1)c1ccc(OP(=O)(O)O)cc1` was run?
A: The Potency was “inactive”.

Q: With `OC[C@H]1O[C@@](CO)(O[C@H]2O[C@H](CO)[C@@H](O)[C@H](O)[C@H]2O)[C@@H](O)[C@@H]1O` as the molecule, how does the Potency read?
A: Its Potency is “inactive”.

Q: With `[O-][N+](=Nc1ccccc1)c1ccccc1` as the molecule, how does the Potency read?
A: The Potency was “inactive”.

Q: For `NC(=O)[C@H]1O[C@@H](O)[C@H](O)[C@@H](O)[C@@H]1O`, which Potency is on record?
A: The Potency was “inactive”.
